# Laboratory results reported in PubChem BioAssay AID738 (SRMLSC, 2007).
# The campaign covered roughly 98,000 compounds. About 4,900 (5%) were called active. Many of the other results were omitted from the sample, so actives are more common in it than they were. Values without a mark were called inactive. Rule as the data show it: active = inhibition above about 30%; inactive = the rest.
# Assay: growth inhibition of yeast control strain, primary screen, counter-screen for post-Golgi transport modulator project (AID 738)
# Conditions: efflux-deficient yeast background strain, growth absorbance A615, 16 h; at 10 µM; active compounds read high
row,Compound,inhibition
1,O=C(CNS(=O)(=O)c1ccc(Br)s1)N1CCN(C(=O)c2ccco2)CC1,-3.81%
2,COc1ccc(NC(=O)ON=C2c3ccccc3-c3ccccc32)cc1,3.19%
3,C=CCn1c(N)c(C(=O)OCC(C)C)c2nc3ccccc3nc21,9.88%
4,Cc1ccc(Cl)cc1NC(=O)COC(=O)C1CCCCC1,-5.31%
5,O=C(O)CCC(=O)NCc1ccc(C(=O)O)cc1,12.1%
6,COCc1cc(C)nc2sc(C(=O)NC3CCCCC3)c(N)c12,8.15%
7,CCOC(=O)CSc1nnc(-c2ccncc2)o1,2.24%
8,O=C(NC1CCN(C(=S)NCc2ccco2)CC1)c1ccc(F)cc1,7.63%
9,CCN(c1ccccc1)S(=O)(=O)c1ccc(NC(=O)C(C)(C)C)cc1,28.9%
10,CC(C)CCn1c(CN(C)Cc2ccccc2)nc2c1c(=O)n(C)c(=O)n2C,9.18%
11,Cc1ccc(SCC(=O)c2sc(-c3ccccc3)nc2C)cc1,-6.19%
12,CC1CC2=C(CC1/C=N/NC(N)=S)C(C)(C)CCC2 (configuration not stated),90.2% (active)
13,Cc1nnc(NC(=O)Cn2c(=O)sc3ccccc32)s1,-3.03%
14,Cc1ccc(CNC(=O)CCNC(=O)Cn2ccc3ccccc3c2=O)cc1,7.83%
15,Cc1nc2ccccc2c(=O)n1CCCn1ccnc1,1.67%
16,CCC(O)CNc1nc(-n2nc(C)cc2C)nc2sc3c(c12)CC(C)(C)OC3 (configuration not stated),-1.72%
17,O=S(=O)(c1cccc2nonc12)N1CCN(c2cccc(Cl)c2)CC1,-0.91%
18,COC(=O)c1cc(NC(=O)C2C3C=CC(C3)C2C(=O)O)cc(C(=O)OC)c1 (configuration not stated),6.4%
19,CC(=O)NNc1cc(=O)c2c(=O)n(C)c(=O)n(C)c2[nH]1,0.97%
20,O=C(COc1ccc2c(C(F)(F)F)cc(=O)oc2c1)Nc1ccc2c(c1)OCCO2,3.57%
21,O=C(N/N=C/C=C/c1ccccc1)C1CC1(c1ccccc1)c1ccccc1 (configuration not stated),64% (active)
22,CSc1ccccc1C(=O)Nc1cccc(C(C)=O)c1,-2.07%
23,O=C(O)C1C2C=CC(C2)C1C(=O)N1CCN(CCO)CC1 (configuration not stated),7.62%
24,Cc1ccc(CNC(=O)COc2ccc(S(=O)(=O)NC(C)C)cc2)cc1,36.6% (active)
25,COCCNS(=O)(=O)c1cc(Br)ccc1OC,2.48%

row,Compound,inhibition
1,COc1cc(C(O)c2nc3ccccc3n2C)cc(OC)c1OC (configuration not stated),41.1% (active)
2,CN(C)/C(CN1CCCCC1)=C1\N=C(c2ccccc2)OC1=O,11.8%
3,Brc1ccc(C2=CC(c3ccco3)n3ncnc3N2)cc1 (configuration not stated),19.2%
4,Cc1ccc(Cc2c(C)nc3nc(SCC(=O)NCCN4CCOCC4)nn3c2C)cc1,20%
5,CCOC(=O)C(C(=O)OCC)C(C#N)c1ccccc1 (configuration not stated),30.5% (active)
6,CN(C)c1ccc(/C=C2\NC(=S)N(Cc3ccccc3)C2=O)cc1,21%
7,CC(=O)N1Cc2ccccc2CC1C(=O)O (configuration not stated),-1.83%
8,Cc1[nH]nc(-c2ccc(OCc3cnn(-c4ccccc4)c3)cc2O)c1Oc1ccc(Cl)cc1,0%
9,Clc1ccccc1SCc1nc2ccccc2[nH]1,9.02%
10,FC(F)(F)c1cc(-c2ccco2)nc(NCc2ccc(Cl)cc2)n1,25.8%
11,Cc1ccc(OCC(O)CN2CCN(CC(O)COc3ccc(C)cc3Cl)CC2)c(Cl)c1 (configuration not stated),94.4% (active)
12,O=C(c1ccccc1)c1cc(-c2ccccn2)c(N2CCOCC2)s1,18%
13,Cc1cc(C)c2c3c(sc2n1)C(c1ccccc1)C(C#N)=C(N)O3 (configuration not stated),72.8% (active)
14,O=C1NC(Nc2nc3ccccc3s2)(C(F)(F)F)C(=O)N1C1CCCCC1 (configuration not stated),47.7% (active)
15,COc1ccc2[nH]c(=O)c(CN(Cc3nnnn3CCc3ccccc3)CC3CCCO3)cc2c1 (configuration not stated),5.93%
16,COc1ccccc1-n1nnnc1S(=O)(=O)Cc1ccc(Cl)cc1,32.4% (active)
17,COc1ccc2c(c1)OC(O)(C(F)(F)C(F)F)CC2=O (configuration not stated),34.1% (active)
18,CC(c1ccco1)N(C(=O)COc1ccccc1[N+](=O)[O-])c1ccccn1 (configuration not stated),14.2%
19,COc1ccc(/C(O)=C2\C(=O)C(=O)N(Cc3ccco3)C2c2ccc(OC)cc2OC)cc1 (configuration not stated),-3.5%
20,COc1ccccc1NC(=O)[C@H](COCc1ccccc1)NC(=O)OC(C)(C)C,5.88%
21,CCc1cc(C(c2ccccc2OC)N2CCOCC2)c(NC(=O)c2ccccc2)s1 (configuration not stated),14.6%
22,Cn1nc(-c2ccccc2)c(-c2nc(-c3ccc(Cl)cc3)no2)c1Cl,-5.95%
23,COc1ccc(C2Nc3ccccc3C(=O)N2Cc2ccccc2)cc1Cn1nnc2ccccc21 (configuration not stated),13.4%
24,O=C(Nc1ccccc1)OCc1cc(-c2ccc(Cl)cc2)on1,10.1%
25,Cc1ccccc1N/N=C/c1ccc(N2CCOCC2)cc1,20%

row,Compound,inhibition
1,O=C(c1ccccn1)c1ncc(C(F)(F)F)cc1Cl,5.57%
2,CCN(CC)S(=O)(=O)c1cc([N+](=O)[O-])ccc1NNC(=O)Nc1ccccc1,5.17%
3,COc1cccc(-c2nnc(SCCOc3ccc4c(C)cc(=O)oc4c3)o2)c1,7.69%
4,COc1cc(/C=N/O)cc(Br)c1OS(=O)(=O)c1ccc(C)cc1,55.4% (active)
5,NC(=O)c1c(NC(=O)CSc2nnc(-c3ccco3)n2N)sc2c1CCCC2,-1.04%
6,O=C(O)c1ccccc1-c1ccccc1C(=O)Nc1cccc2ccccc12,9.42%
7,O=C(OCN1C(=O)c2ccccc2C1=O)/C(=C\c1ccco1)NC(=O)c1ccccc1,-11.4%
8,COc1ccc(-c2n[nH]c(C)c2-c2ccc(OC)c(OC)c2)c(O)c1,15%
9,COc1cccc(CNc2nc3nc4c(c(=O)n3[nH]2)CCC4)c1,3.19%
10,Cc1nc(SCC(=O)N2CCc3ccccc3C2)c2c(C)c(C)sc2n1,49.5% (active)
11,CCn1c(=O)c(=O)n(CC)c2cc(S(=O)(=O)N3CCc4ccccc43)ccc21,12.6%
12,O=C1N(Cc2ccc3c(c2)OCO3)c2ccccc2C1(O)c1c[nH]c2ccccc12 (configuration not stated),38.7% (active)
13,Cc1cccc(Cn2c(SCCO)nc3c2c(=O)n(C)c(=O)n3C)c1,3.8%
14,CCCC(=O)N1CCc2[nH]c3ccccc3c2C1,-9.39%
15,CCOC(=O)N1CCC(NC(=O)Cn2cc3c(n2)CCCCC3)CC1,31.9% (active)
16,CN(CC(=O)Nc1cccc2c1CCCC2)S(=O)(=O)c1ccc(Cl)cc1,-4.31%
17,Clc1ccc2c(c1)C1=C(C(c3ccncc3)O2)C(c2ccc(Br)cc2)n2ncnc2N1 (configuration not stated),44.5% (active)
18,COc1ccc2c(c1)SC(C)CC2=O (configuration not stated),-5.53%
19,CC1CN(c2nc(-c3ccccc3)nnc2-c2ccccc2)CC(C)O1 (configuration not stated),31.6% (active)
20,COc1ccc(NC(=O)C(NC(C)=O)C(=O)NCc2ccccc2Cl)cc1 (configuration not stated),14%
21,COc1ccccc1N1CCN(Cc2ccc(OC)c3ccccc23)CC1,34.9% (active)
22,O=C(NCc1cccnc1)c1ccc(CS(=O)(=O)c2ccc(Br)cc2)o1,-2.42%
23,CC(C)NC(=O)C(=O)N/N=C/c1ccco1,4.76%
24,C=C(C)COc1ccc(-c2n[nH]c(C)c2-c2ccccc2)c(O)c1,34.8% (active)
25,Cc1ccc(S(=O)(=O)N(C)CC(=O)N2CCc3ccccc32)cc1,2.58%

row,Compound,inhibition
1,Cc1cc(C)c(NC(=O)CS(=O)CC(=O)Nc2cccnc2)c(C)c1 (configuration not stated),-5.42%
2,CCCCC(=O)Nc1ccc2c(c1)OCCO2,-0.45%
3,COc1ccc(Oc2c(Cl)cnn(-c3ccccc3)c2=O)cc1,-3.86%
4,Cn1c(=O)c2c(ncn2CC(COCc2ccccc2Cl)OCc2ccccc2Cl)n(C)c1=O (configuration not stated),8.65%
5,Cc1nnc(SCC(=O)N/N=C/c2cn(-c3ccccc3)nc2-c2ccc(F)cc2)n1-c1ccccc1,4.61%
6,COc1cccc(NC(=O)C2c3cc(OC)c(OC)cc3C(=O)N(C)C2c2cccnc2)c1 (configuration not stated),-0.14%
7,C=CCNC(=O)c1sc(SC)cc1-c1ccc(Cl)cc1,11.2%
8,CC(=O)Nc1ccc(N2C(=O)C3C4CC(=O)C(c5ccccc54)C3C2=O)cc1 (configuration not stated),-8.39%
9,N#Cc1nc(-c2ccc(OCc3ccccc3)cc2)oc1NCCCN1CCOCC1,14.1%
10,CCS(=O)(=O)n1nc(-c2ccc(OC)cc2)nc1SC,9.73%
11,CC(CNC(=O)c1ccc(Br)o1)NC(=O)c1ccc(Br)o1 (configuration not stated),18.5%
12,Cc1ccc2nc(/C(C#N)=C\c3ccc(OC(=O)c4cccs4)cc3)[nH]c2c1,-11.1%
13,CSCCC(NS(=O)(=O)c1ccc2c(c1)oc(=O)n2C)C(=O)NC1CCCc2ccccc21 (configuration not stated),-5.76%
14,COCCN(C(=O)c1ccco1)c1nnc(-c2ccc(OC)cc2)s1,10%
15,COc1cccc(NC(=O)Cc2ccc(C)cc2)c1,2.33%
16,Clc1ccccc1-c1cc(COc2ccc3ccccc3c2)no1,1.75%
17,Cc1ccc(N2C(=O)CC(Sc3ncn[nH]3)C2=O)cc1 (configuration not stated),-0.63%
18,C=CCNc1cnn(-c2ccc(C)cc2)c(=O)c1Cl,8.21%
19,Cc1cccc2cc(CN(Cc3ccc4c(c3)OCO4)Cc3nnnn3C3CCCC3)c(=O)[nH]c12,20.4%
20,CN1CCN(S(=O)(=O)c2ccc(N3CCN(S(=O)(=O)c4cccs4)CC3)nc2)CC1,4.14%
21,COc1ccc(-c2nc(CCNC(=O)c3ccc(Br)o3)cs2)cc1,36.5% (active)
22,O=c1cc(CN2CCN(c3cccc(Cl)c3)CC2)c2cc3c(cc2o1)CCCC3,1.31%
